Test results as given in PubChem BioAssay (NCATS).
Inconclusive results are not listed. The source made the active and inactive calls. Unless noted, calls follow the shape of the full dose curve.

Tests used:
[1] = biological target: Glucocorticoid receptor (Homo sapiens) (UniProt P04150); assay: qHTS assay for small molecule agonists of glucocorticoid receptor signaling (AID 588532; active = well fitted curve in the direction sought with a large enough effect in the signal ratio, with a control signal flat; the % refers to the signal ratio;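 also: 100% = dexamethasone at 0.1 µM and 0% = DMSO only wells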); settings: HeLa MMTV-bla, beta-lactamase ratio, agonist, 18 h; stronger effect = higher value; percent of dexamethasone control, DMSO zero
How it was run: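 Quantitative HTS using CellSensor MMTV-bla HeLa cells in charcoal/dextran-treated serum; compounds tested up to 92 uM. After 18 h at 37 C, CCF4 dye reported reporter induction.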

[2] = biological target: Glucocorticoid receptor (Homo sapiens) (UniProt P04150); assay: qHTS assay for small molecule antagonists of glucocorticoid receptor signaling (AID 588533; active = well fitted inhibition curve with a large enough effect in the signal ratio, with a control signal flat, not every such curve was filed as active; the % refers to the signal ratio;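 also: cells stimulated with 2 nM dexamethasone as agonist; % is scaled to controls: 0 for no effect and ±100 for the full control effect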)
How it was run: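 Antagonist-mode qHTS: compound titrations added to GRE-bla HeLa cells, then dexamethasone 2 nM final; 18 h, 37 C. CCF4 FRET fluorescence normalized to dexamethasone and DMSO; IC50 from Hill fit.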

[3] = qHTS assay for small molecule antagonists of peroxisome proliferator-activated receptor delta signaling (AID 588535; active = well fitted inhibition curve with a large enough effect in the signal ratio, with a control signal flat, not every such curve was filed as active; the % refers to the signal ratio;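 as to max response: cells co-treated with a PPAR-delta agonist as stimulator during compound exposure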); settings: HEK293T PPARd-UAS-bla, beta-lactamase FRET ratio, 18 h; 460 nm channel
How it was run: (§1)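 Antagonist-mode qHTS using GeneBLAzer PPAR-delta-UAS-bla HEK293T cells; compound exposure 18 hrs at 37 C over a titration. Ratiometric CCF4 fluorescence at 460/530 nm; concentration-response points fitted to the Hill equation.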

[4] = biological target: Peroxisome proliferator-activated receptor gamma (Homo sapiens) (UniProt P37231); assay: qHTS assay for small molecule agonists of peroxisome proliferator-activated receptor gamma signaling (AID 588536; active = well fitted curve in the direction sought with a large enough effect in the signal ratio, with a control signal flat, not every such curve was filed as active; the % refers to the signal ratio;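 also: 0% = DMSO basal wells and 100% = rosiglitazone at 2 µM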)
How it was run: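 This is an agonist-mode beta-lactamase reporter assay in HEK293 PPAR-gamma-UAS-bla cells with 1% charcoal/dextran FBS. Compound titrations ran 16 h at 37 C before CCF4 detection. EC50 and efficacy are Hill fits scaled to 2 uM rosiglitazone (100%) and DMSO basal.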

[5] = biological target: Peroxisome proliferator-activated receptor gamma (Homo sapiens) (UniProt P37231); assay: qHTS assay for small molecule antagonists of peroxisome proliferator-activated receptor gamma signaling (AID 588537; active = well fitted inhibition curve with a large enough effect in the signal ratio, with a control signal flat, not every such curve was filed as active; the % refers to the signal ratio;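 also: reporter cells co-stimulated with 50 nM rosiglitazone agonist during compound treatment; % of control where 0% means no effect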)
How it was run: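 Cell-based beta-lactamase assay; GW9662 served as the antagonist control. Stimulation used rosiglitazone, final 50 nM, 16 h, 37 C.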

[6] = biological target: Vitamin D3 receptor (Homo sapiens) (UniProt P11473); assay: qHTS assay for small molecule antagonists of vitamin D receptor signaling (AID 588541);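 also: receptor activated by calcitriol during compound treatment; series mostly up to about 77 µM; % is scaled to controls: 0 for no effect and ±100 for the full control effect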
How it was run: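 Antagonist-mode beta-lactamase reporter assay: HEK293T VDR-UAS-bla cells were exposed to titrated compound alongside 1-alpha,25-dihydroxyvitamin D3 at 3 nM final for 16 h. Values were normalized to the 50 nM agonist control and DMSO basal, with IC50 and efficacy from Hill equation fits.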

[7] = biological target: Vitamin D3 receptor (Homo sapiens) (UniProt P11473); assay: qHTS assay for small molecule agonists of vitamin D receptor signaling (AID 588543);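 also: 0% = DMSO basal and 100% = reference agonist control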
How it was run: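 qHTS in agonist mode: compound titrations stimulate a VDR-driven β-lactamase reporter in HEK293T cells over 16 h at 37 °C. Response normalized to 50 nM 1α,25-dihydroxyvitamin D3 = 100%, DMSO = 0%; Hill fitting gives EC50 and maximal response.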

[8] = biological target: Thyroid hormone receptor beta (Homo sapiens) (UniProt P10828); assay: qHTS assay for small molecule agonists of thyroid hormone receptor beta signaling (AID 588545);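 also: 0% = DMSO only and 100% = 10 nM T3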
How it was run: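 Beta-lactamase reporter activity under TR response element control is measured in HEK 293 cells after 18 hrs compound exposure. Signal is ratiometric CCF4 fluorescence, 460/530 nm.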

[9] = qHTS assay for small molecule antagonists of retinoid X receptor alpha signaling (AID 588546; active = well fitted inhibition curve with a large enough effect in the signal ratio, with a control signal flat, not every such curve was filed as active; the % refers to the signal ratio;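 also: cells stimulated with 9-cis-retinoic acid as agonist; % is scaled to controls: 0 for no effect and ±100 for the full control effect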); settings: HEK293T RXRa-UAS-bla, beta-lactamase ratio, antagonist mode; measured here: W530 green channel, cytotoxicity proxy
How it was run: (§2)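 Beta-lactamase reporter inhibition, read as CCF4 fluorescence ratio (ex 405, em 460/530 nm) after 2 h at RT. HEK293T UAS-bla cells, 2500/well, were stimulated with 9-cis-RA at 500 or 100 nM final alongside test compound for 18 h at 37 C.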

[10] = biological target: Retinoic acid receptor RXR-alpha (Homo sapiens) (UniProt P19793); assay: as above; settings: HEK293T RXRa-UAS-bla, beta-lactamase ratio, antagonist mode
How it was run: as §2

[11] = biological target: Thyroid hormone receptor beta (Homo sapiens) (UniProt P10828); assay: qHTS assay for small molecule antagonists of thyroid hormone receptor beta signaling (AID 588547; active = well fitted inhibition curve with a large enough effect in the signal ratio, with a control signal flat, not every such curve was filed as active; the % refers to the signal ratio;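 also: cells stimulated with 0.4 nM T3 agonist during compound exposure; series mostly up to about 77 µM; % is scaled to controls: 0 for no effect and ±100 for the full control effect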); settings: TR-UAS-bla HEK293, beta-lactamase ratio, antagonist mode, 18 h
How it was run: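 Inhibition of T3-driven (0.4nM final) beta-lactamase reporter activity was measured over 0.59 nM to 92 uM compound after 18 h at 37 C. The cells were GripTite HEK293 TR-UAS-bla in charcoal/dextran-stripped serum, with CCF4 ratio read-out and IC50 from Hill fits.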

[12] = qHTS assay for small molecule activators of the p53 signaling pathway (AID 651743; active = well fitted activation curve with a large enough effect in the signal ratio, not every such curve was filed as active; the % refers to the signal ratio; also: series mostly up to about 92 µM; % of control where 0% means no effect); settings: HCT-116 p53RE-bla, beta-lactamase FRET ratio, 16 h; activation: stronger effect = higher value
How it was run: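 A beta-lactamase reporter under p53 response element control, stably carried by HCT-116 cells, reported pathway activation. Test compounds were applied for 16 hours at 37 C, and fluorescence was measured 2 hours after adding the B/G FRET substrate.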

[13] = qHTS assay for small molecule activators of the nuclear factor-kappa B (NF-kB) signaling pathway (AID 651749; active = well fitted activation curve with a large enough effect in the signal ratio; the % refers to the signal ratio; also: series mostly up to about 77 µM; % of control where 0% means no effect); settings: NF-kB-bla ME-180 cells, beta-lactamase FRET ratio, 16 h; activation: stronger effect = higher value
How it was run: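 FRET-based beta-lactamase detection in ME-180 cells reports NF-kB response-element-driven transcription following overnight (16 hr) compound treatment.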

[14] = qHTS assay for environmental chemicals that activate the Aryl hydrocarbon Receptor (AhR) signaling pathway (AID 651777; active = well fitted curve in the direction sought with a large enough effect; an effect the other way counts as inactive or inconclusive; also: % of control where 0% means no effect; nearly all actives have a fitted effect of over 15% in size); settings: 1A2-DRE human hepatoma cells, luciferase, 24 h; activation: stronger effect = higher value
How it was run: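 Luminescence read-out: One-Glo added for 30 min at RT after 24 hr compound treatment (37 C, 5% CO2) of human hepatoma cells expressing a DRE/CYP1A2 promoter–luciferase reporter; increased signal indicates AhR activation.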

[15] = qHTS assay for small molecule agonists of the antioxidant response element (ARE) signaling pathway measured by Nrf2-dependant transcriptional activity (AID 720636; active = well fitted curve in the direction sought with a large enough effect in the repeat runs; an effect the other way counts as inactive or inconclusive;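 also: HepG2 cells with an ARE-driven luciferase reporter; % of control where 0% means no effect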)
How it was run: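 HepG2 ARE-luc reporter line, 1% dialyzed FBS; 6 hr attachment at 37 C, compound pinned in, 16 hr at 37 C/5% CO2; ONE-Glo, 30 min RT, luminescence read.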

[16] = qHTS assay for small molecule agonists of the antioxidant response element (ARE) signaling pathway measured by Nrf2-dependant transcriptional activity - cell viability counter screen (AID 720653; active = well fitted curve in the direction sought with a large enough effect in the repeat runs; an effect the other way counts as inactive or inconclusive; also: % is scaled to controls: 0 for no effect and ±100 for the full control effect); settings: ARE-bla HepG2 viability, CellTiter-Glo ATP luminescence, 16 h; max response: stronger effect = lower value
How it was run: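 Cytotoxicity counter screen: intracellular ATP quantified by CellTiter-Glo luminescence in the same ARE-bla HepG2 plates, after 16 h compound exposure and a 2 h beta-lactamase substrate step.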

[17] = qHTS assay for cell viability of HEK293 cells (AID 743288; active = well fitted curve in the direction sought with a large enough effect; an effect the other way counts as inactive or inconclusive; also: % is scaled to controls: 0 for no effect and ±100 for the full control effect; nearly all actives have a fitted effect of over 50% in size); settings: ATP luminescence (CellTiter-Glo), 18 h; max response: stronger effect = lower value
How it was run: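 Quantitative high-throughput screen: compounds were pinned onto parental HEK293 cells (2,000 per well) after a minimum 5 h settling at 37 C, incubated 18 h at 37 C, and intracellular ATP measured by luciferase luminescence.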

[18] = qHTS assay for cell viability of the p53RE-bla HCT-116 cell line (AID 743292; active = well fitted curve in the direction sought with a large enough effect; an effect the other way counts as inactive or inconclusive; also: % is scaled to controls: 0 for no effect and ±100 for the full control effect; nearly all actives have a fitted effect of over 55% in size)
How it was run: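 Luminescent ATP quantitation (CellTiter-Glo) served as the viability read-out; reagent was added after 16 h compound exposure at 37 C and read after 30 min at room temperature. Cells: p53RE-bla HCT-116, 4,000 per well.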

[19] = biological target: Nuclear receptor subfamily 1 group I member 2 (Rattus norvegicus) (UniProt Q9R1A7); assay: qHTS assay for small molecule activators of the rat pregnane X receptor (rPXR) signaling pathway (AID 651751; call rule not given here; also: 0% is about no effect); settings: rPXR reporter cells, luciferase (One-Glo), 24 h
[20] = qHTS assay for small molecule activators of the human pregnane X receptor (PXR) signaling pathway (AID 720659; call rule not given here; also: 0% is about no effect)
[21] = qHTS assay for small molecule agonists of retinoid X receptor alpha signaling (AID 588544); settings: HEK293T RXRa-UAS-bla, beta-lactamase reporter, 18 h; 530 nm emission;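 as to activation: 0% = DMSO basal wells and 100% = reference agonist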
[22] = biological target: Retinoic acid receptor RXR-alpha (Homo sapiens) (UniProt P19793); assay: as above
[23] = biological target: Peroxisome proliferator-activated receptor alpha (Homo sapiens) (UniProt Q07869); assay: qHTS assay for small molecule agonists of the peroxisome proliferator-activated receptor alpha (PPARalpha) signaling pathway (AID 651778; active = well fitted curve in the direction sought with a large enough effect; an effect the other way counts as inactive or inconclusive; also: % of control where 0% means no effect); settings: PathHunter PPARalpha complementation, chemiluminescence, 6 h; max response: stronger effect = higher value
How it was run: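 Chemiluminescence from complemented enzyme reported PPARalpha activation in cells after 6 hr of compound treatment at 37 C. The detection reagent was incubated for 60 min at room temperature, and compounds were scored as agonists.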

[24] = qHTS assay for small molecule agonists of the antioxidant response element (ARE) signaling pathway (AID 651741; active = well fitted activation curve with a large enough effect in the signal ratio; the % refers to the signal ratio; also: % of control where 0% means no effect)
How it was run: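 Agonist activity is measured as ARE-driven beta-lactamase expression in a stable HepG2 reporter line, using 16 h compound treatment at 37 C and a FRET substrate fluorescence readout after 2 h.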

[25] = biological target: Peroxisome proliferator-activated receptor delta (Homo sapiens) (UniProt Q03181); assay: qHTS assay for small molecule antagonists of peroxisome proliferator-activated receptor delta signaling (AID 588535);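 as to max response: cells co-treated with a PPAR-delta agonist as stimulator during compound exposure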
How it was run: as §1

Sequence of Glucocorticoid receptor (Homo sapiens) (P04150 whole entry, looked up): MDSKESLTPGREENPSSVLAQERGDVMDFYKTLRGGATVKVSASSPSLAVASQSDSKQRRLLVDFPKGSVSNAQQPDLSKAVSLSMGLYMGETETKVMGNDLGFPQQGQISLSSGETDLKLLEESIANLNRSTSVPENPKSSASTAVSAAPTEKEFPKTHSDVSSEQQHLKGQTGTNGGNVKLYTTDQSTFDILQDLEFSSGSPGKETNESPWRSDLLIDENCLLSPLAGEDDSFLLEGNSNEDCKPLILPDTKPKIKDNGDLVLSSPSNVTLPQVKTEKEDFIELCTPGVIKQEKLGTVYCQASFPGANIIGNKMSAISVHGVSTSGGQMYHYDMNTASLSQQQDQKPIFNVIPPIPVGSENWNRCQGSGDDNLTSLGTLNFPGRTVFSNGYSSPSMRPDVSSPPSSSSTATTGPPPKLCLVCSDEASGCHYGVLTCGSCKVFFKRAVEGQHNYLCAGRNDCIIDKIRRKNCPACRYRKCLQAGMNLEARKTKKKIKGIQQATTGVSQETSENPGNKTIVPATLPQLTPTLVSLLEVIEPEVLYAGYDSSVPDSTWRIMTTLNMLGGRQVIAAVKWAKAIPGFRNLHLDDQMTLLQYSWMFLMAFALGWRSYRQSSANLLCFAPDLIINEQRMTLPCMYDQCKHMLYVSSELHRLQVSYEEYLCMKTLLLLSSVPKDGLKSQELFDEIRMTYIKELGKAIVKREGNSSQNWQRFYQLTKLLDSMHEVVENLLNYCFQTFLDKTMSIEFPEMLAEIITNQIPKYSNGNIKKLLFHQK
Sequence of Nuclear receptor subfamily 1 group I member 2 (Rattus norvegicus) (Q9R1A7 whole entry, looked up): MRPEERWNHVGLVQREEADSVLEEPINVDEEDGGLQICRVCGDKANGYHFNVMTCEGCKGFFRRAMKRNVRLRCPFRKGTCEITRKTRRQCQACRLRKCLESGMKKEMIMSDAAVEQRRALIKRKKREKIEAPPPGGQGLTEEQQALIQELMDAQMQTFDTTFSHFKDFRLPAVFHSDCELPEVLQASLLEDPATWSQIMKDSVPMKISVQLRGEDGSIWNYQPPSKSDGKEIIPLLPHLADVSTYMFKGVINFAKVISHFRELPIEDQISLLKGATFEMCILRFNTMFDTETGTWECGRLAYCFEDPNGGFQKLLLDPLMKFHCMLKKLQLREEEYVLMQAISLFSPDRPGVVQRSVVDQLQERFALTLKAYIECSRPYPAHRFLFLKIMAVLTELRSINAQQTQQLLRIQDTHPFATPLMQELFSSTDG
Sequence of Retinoic acid receptor RXR-alpha (Homo sapiens) (P19793 whole entry, looked up): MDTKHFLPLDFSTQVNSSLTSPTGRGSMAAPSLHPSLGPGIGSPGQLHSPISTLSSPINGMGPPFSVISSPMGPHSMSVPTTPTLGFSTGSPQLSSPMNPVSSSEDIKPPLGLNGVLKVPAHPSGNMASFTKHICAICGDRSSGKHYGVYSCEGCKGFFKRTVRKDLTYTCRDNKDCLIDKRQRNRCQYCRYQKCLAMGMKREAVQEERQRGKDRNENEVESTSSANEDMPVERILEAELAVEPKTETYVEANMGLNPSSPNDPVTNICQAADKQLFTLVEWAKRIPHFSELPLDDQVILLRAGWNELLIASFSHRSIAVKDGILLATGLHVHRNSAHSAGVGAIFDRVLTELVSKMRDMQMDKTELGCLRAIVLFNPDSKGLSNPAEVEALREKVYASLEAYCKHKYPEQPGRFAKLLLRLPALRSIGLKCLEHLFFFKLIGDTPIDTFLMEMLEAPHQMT
Sequence of Peroxisome proliferator-activated receptor gamma (Homo sapiens) (P37231 whole entry, looked up): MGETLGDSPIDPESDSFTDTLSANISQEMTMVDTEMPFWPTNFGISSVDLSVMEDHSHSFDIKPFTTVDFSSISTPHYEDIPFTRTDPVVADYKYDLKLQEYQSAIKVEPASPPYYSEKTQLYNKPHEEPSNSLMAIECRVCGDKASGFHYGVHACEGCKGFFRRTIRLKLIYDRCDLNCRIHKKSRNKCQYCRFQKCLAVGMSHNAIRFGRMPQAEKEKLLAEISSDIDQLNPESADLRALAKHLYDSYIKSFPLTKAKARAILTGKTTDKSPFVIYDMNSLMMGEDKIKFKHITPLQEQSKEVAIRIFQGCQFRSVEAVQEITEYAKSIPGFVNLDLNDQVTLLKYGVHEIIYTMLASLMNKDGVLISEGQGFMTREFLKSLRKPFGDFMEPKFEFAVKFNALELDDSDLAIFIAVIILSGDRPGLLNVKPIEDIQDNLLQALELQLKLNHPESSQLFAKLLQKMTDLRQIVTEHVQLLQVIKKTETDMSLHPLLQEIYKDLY
Sequence of Thyroid hormone receptor beta (Homo sapiens) (P10828 whole entry, looked up): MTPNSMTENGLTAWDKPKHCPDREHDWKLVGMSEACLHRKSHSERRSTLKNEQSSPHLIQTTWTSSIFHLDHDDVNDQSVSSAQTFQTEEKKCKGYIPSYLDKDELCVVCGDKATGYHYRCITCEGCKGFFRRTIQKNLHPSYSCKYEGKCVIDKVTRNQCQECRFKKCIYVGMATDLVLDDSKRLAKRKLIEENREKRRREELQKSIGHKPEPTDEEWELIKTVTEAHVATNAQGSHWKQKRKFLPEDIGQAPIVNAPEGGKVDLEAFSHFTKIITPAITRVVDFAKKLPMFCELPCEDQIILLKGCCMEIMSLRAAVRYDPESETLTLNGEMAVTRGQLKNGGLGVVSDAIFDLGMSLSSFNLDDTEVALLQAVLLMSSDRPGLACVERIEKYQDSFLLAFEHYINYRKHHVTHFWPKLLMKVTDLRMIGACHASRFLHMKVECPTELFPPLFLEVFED
Sequence of Peroxisome proliferator-activated receptor alpha (Homo sapiens) (Q07869 whole entry, looked up): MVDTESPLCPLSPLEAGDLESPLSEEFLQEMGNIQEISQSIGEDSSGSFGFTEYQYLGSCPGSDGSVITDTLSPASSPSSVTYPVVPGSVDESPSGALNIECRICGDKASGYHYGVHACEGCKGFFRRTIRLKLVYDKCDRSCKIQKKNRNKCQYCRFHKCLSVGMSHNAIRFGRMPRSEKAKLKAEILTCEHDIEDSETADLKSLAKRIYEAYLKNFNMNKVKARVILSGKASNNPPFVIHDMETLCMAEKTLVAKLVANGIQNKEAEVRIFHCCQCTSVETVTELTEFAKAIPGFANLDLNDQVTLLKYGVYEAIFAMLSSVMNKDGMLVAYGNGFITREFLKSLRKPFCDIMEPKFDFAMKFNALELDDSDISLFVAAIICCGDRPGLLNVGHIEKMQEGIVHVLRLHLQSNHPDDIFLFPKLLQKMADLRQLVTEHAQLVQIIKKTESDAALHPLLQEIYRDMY
Sequence of Vitamin D3 receptor (Homo sapiens) (P11473 whole entry, looked up): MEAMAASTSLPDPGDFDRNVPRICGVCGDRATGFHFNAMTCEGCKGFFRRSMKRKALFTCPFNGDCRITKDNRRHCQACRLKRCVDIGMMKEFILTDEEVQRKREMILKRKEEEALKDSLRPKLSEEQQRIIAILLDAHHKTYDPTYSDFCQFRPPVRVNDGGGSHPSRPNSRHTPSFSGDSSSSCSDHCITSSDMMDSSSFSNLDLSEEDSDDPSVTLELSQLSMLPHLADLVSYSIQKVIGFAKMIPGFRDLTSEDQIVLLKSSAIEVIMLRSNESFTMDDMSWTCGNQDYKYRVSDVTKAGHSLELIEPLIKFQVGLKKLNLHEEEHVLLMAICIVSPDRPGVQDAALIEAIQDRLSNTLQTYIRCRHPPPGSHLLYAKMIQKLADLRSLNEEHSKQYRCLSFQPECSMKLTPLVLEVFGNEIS
Sequence of Peroxisome proliferator-activated receptor delta (Homo sapiens) (Q03181 whole entry, looked up): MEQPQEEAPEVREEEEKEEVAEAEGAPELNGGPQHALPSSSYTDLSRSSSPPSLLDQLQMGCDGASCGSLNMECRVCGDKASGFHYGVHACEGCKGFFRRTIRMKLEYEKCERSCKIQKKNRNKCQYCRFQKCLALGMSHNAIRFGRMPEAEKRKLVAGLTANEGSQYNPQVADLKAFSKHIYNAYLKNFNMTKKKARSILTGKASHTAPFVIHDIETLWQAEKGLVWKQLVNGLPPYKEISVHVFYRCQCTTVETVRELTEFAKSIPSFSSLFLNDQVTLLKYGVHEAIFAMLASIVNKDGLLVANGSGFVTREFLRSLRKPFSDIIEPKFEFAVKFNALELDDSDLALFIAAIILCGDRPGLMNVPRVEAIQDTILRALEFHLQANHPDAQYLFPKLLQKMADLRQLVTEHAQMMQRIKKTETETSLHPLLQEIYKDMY

CS(C)=O
23%: max response [3]
inactive: activation [1] -5.87% | Potency [2] | outcome [4] | Potency [5] | Potency [6] | outcome [7] | Potency [8] | max response [10] 10.4% | activity change % (negative = inhibition) [11] -25.7% | activation [12] 1.22% | activation [13] 0.392% | activation [14] 0.193% | Potency [15] | max response [16] 16.4% | max response [17] 1.99% | Potency [18] | max response [19] 2.97% | outcome [20]
-13.1%: max response [9]

O=C1CCC(C2CCCCC2)CC1
-15.9%: max response [21]
inactive: Potency [2] | Potency [6] | outcome [7] | Potency [22] | Potency [8] | max response [10] -6.4% | activation [12] -4.16% | activation [13] -1.09% | activation [14] -0.377% | max response [23] -1.16% | Potency [15] | max response [16] -5.5% | Potency [18] | max response [19] -0.198% | outcome [20]
-11.9%: max response [9]

CC(C)CC(C)(O)C#CC(C)(O)CC(C)C (stereo unspecified)
inactive: activation [1] 4.46% | Potency [2] | outcome [4] | Potency [5] | Potency [6] | outcome [7] | Potency [22] | Potency [8] | max response [10] -21.9% | activity change % (negative = inhibition) [11] 20.8% | Potency [24] | activation [12] 1.9% | activation [13] -0.882% | activation [14] 0.133% | max response [23] -1.54% | Potency [15] | max response [17] -6.63% | Potency [18]
-0.0198%: max response [9]
10.7%: max response [21]

O=C(Cl)c1cccc(C(=O)Cl)c1
-7.46%: max response [21]
inactive: Potency [2] | Potency [25] | Potency [5] | Potency [6] | outcome [7] | Potency [22] | max response [10] -13.1% | activity change % (negative = inhibition) [11] -4.29% | Potency [24] | max response [23] -0.213% | Potency [15] | max response [16] 5.28% | max response [17] -6.55% | Potency [18] | max response [19] -0.886% | outcome [20]
-11.7%: max response [3]
-3.89%: max response [9]

CCCCC(CC)CN1C(=O)C2C3C=CC(C3)C2C1=O (stereo unspecified)
8.85%: max response [9]
inactive: activation [1] -12.6% | outcome [4] | Potency [5] | Potency [6] | outcome [7] | Potency [8] | max response [10] -2.63% | activity change % (negative = inhibition) [11] 4.69% | activation [12] -2.19% | activation [13] 0.646% | activation [14] -3.03% | max response [23] 7.9% | Potency [15] | max response [16] 8.11%
